Screens: PubChem BioAssay, National Center for Advancing Translational Sciences (NCATS)
ALOX12 inh: Primary qHTS assay for inhibitors of human arachidonate 12S-lipoxygenase (ALOX12): Round 2. Polyunsaturated fatty acid lipoxygenase ALOX12 (Homo sapiens), P18054. purified 12hLO, xylenol orange hydroperoxide absorbance. Potency, µM (series often up to 108 µM), for inactives: top-dose activity change, negative = inhibition, hits mostly inhibitors. actives 1.1% (n = 580,000). AID 1671190, 2021; note: potency is the fitted concentration of half-maximal effect; % is set by controls: 0 for no effect and ±100 for the full control effect
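Purified human 12hLO at 150 nM in 25 mM Hepes, 0.01% Triton X-100, pH 7.0, preincubated 15 min at room temperature with compound. Reaction started with 40 uM arachidonic acid, 30 min at room temperature. Hydroperoxide measured by Fe-xylenol orange, 573/405 nm absorbance ratio.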
ERG-DNA inh: qHTS for Small Molecule Inhibitors of the ERG Ets/DNA interaction. fluorescence polarization, His-ERG Ets domain / labelled DNA. Potency, µM (doses to about 76.9 µM), for the others: at the highest dose FP activity, negative = inhibition, hits mostly inhibitors. actives 0.028% (n = 370,000). AID 624246, 2012; active = well fitted inhibition curve with a large enough effect in the polarisation, with a control signal flat; inconclusive = small, poorly fitted or top-dose-only effect, or effect the other way, or a change in a side signal; inactive = no such curve, though single readings can be large or run the other way; the % refers to the polarisation;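 note: polarization taken with two DNA probes labelled with fluorescein and Texas red; potency is the fitted concentration of half-maximal effect; % of control where 0% means no effect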
Target sequence (P11308 whole entry, looked up, the tested form may be a part): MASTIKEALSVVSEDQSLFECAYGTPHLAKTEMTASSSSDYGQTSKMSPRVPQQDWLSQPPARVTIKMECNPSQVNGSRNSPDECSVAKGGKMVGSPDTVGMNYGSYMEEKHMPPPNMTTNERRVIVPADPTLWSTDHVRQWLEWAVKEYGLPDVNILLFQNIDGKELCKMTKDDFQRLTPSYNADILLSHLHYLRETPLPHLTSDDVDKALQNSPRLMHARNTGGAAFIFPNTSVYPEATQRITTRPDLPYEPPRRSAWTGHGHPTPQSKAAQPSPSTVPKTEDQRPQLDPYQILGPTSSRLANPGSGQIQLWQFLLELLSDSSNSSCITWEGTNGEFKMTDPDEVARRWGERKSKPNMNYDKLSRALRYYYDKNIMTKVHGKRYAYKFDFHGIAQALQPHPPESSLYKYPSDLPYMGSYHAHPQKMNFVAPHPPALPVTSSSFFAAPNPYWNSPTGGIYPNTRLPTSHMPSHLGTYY
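His-tagged ERG Ets domain (1 uM in the protein solution; 300mM KCl, 50mM Tris-HCl, 1mM EDTA, 1mM DTT, pH 7.5) received compound, then a probe mix of 5 nM fluorescein-DNA and 100nM Texas-615-DNA. Fluorescence polarization was read for both dyes.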
LDHA inh: qHTS assay for inhibitors of human lactate dehydrogenase; L-lactate dehydrogenase A chain (Homo sapiens), P00338; purified LDHA, NADH/diaphorase-resazurin fluorescence; active compounds read low; activity change, % (values are at about 110 or 230 µM); actives 0.15% (n = 480,000); AID 1347041, 2019; in the data active = activity change below about -30%; inconclusive = mostly about -25% to -30%;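 note: plate controls were DMSO wells for no effect and wells without enzyme for full effect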
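Enzyme activity of human lactate dehydrogenase 5 (2 nM; 0.06 mM NADH, 0.2 mM pyruvate, 5 min, RT) is measured via a resazurin/diaphorase fluorescence readout of residual NADH.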
Nrf2 block: Nrf2 qHTS screen for inhibitors; A549 ARE-Fluc reporter, luciferase luminescence, 18-24 h; Potency, µM (highest dose often 46 µM), for inactives: at the top dose activity change, negative = inhibition, usual class: inhibitors; actives 2.1% (n = 360,000); AID 504444, 2011; note: potency is the fitted concentration of half-maximal effect; % is set by controls: 0 for no effect and ±100 for the full control effect; nearly all actives have a fitted effect of over 60% in size
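Two sequential reads on A549 ARE_Fluc cells exposed to compound for 18-24 h: a CellTiter-Fluor fluorescence read for viability, then a luciferase luminescence read for Nrf2/ARE activity.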
Nrf2 activator: qHTS of Nrf2 Activators. actives 0.31% (n = 410,000). Potency, µM (highest dose often 46.1 µM), for the others: top-dose activation, most hits filed as activators. AID 624171, 2012. AREc32 ARE-luciferase reporter (MCF7-derived line), luminescence, 24 h; note: potency is the fitted concentration of half-maximal effect; % of control where 0% means no effect; nearly all actives have a fitted effect of over 65% in size
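AREc32_Fluc, 1000 cells/well, OPTI-MEM + 5% FBS, o/n 37 deg C 5% CO2; 23 nL cpd by pin tool, 24 hr; Steady-Glo 30 min RT, luminescence.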
A549 tox-1: Nrf2 qHTS screen for inhibitors: counterscreen for cytotoxicity; A549 ARE-Fluc cells, CellTiter-Fluor viability, 18-24 h; Potency, µM (series often up to 46 µM), for the others: at the top dose activity change, negative = cytotoxicity, hits mostly inhibitors; actives 0.16% (n = 390,000); note: potency is the fitted concentration of half-maximal effect; % is set by controls: 0 for no effect and ±100 for the full control effect
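A549 ARE_Fluc cells in 5% FBS OPTI-MEM were exposed to compounds in concentration-response for 18-24 h at 37 deg C. Viability was read by CellTiter-Fluor fluorescence (Ex 405/Em 525) after 30 min, before the luciferase read.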
FLuc counter 3: Nrf2 qHTS screen for inhibitors: Purified Fluc Biochemical Counterscreen for Hit Validation | shares compounds with Nrf2 block | purified firefly luciferase, luminescence inhibition | actives 4% (n = 1,400) | Potency, µM (top dose mostly 57.5 µM), for the others: top-dose activity change, negative = inhibition, actives largely listed as inhibitors; note: potency is the fitted concentration of half-maximal effect; % is set by controls: 0 for no effect and ±100 for the full control effect; nearly all actives have a fitted effect of over 65% in size
A549 tox-2: Nrf2 qHTS screen for inhibitors: A549 ARE-Fluc Cytotoxicity Counterscreen for Hit Validation. AID 720523, 2013. Potency, µM (series often up to 46.1 µM), for inactives: top-dose activity change, negative = cytotoxicity, most hits filed as inhibitors. A549 ARE-Fluc cells, cytotoxicity counterscreen. shares compounds with Nrf2 block. actives 2% (n = 1,400);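 note: potency is the fitted concentration of half-maximal effect; cells exposed to compounds for 18 to 24 hours; % is set by controls: 0 for no effect and ±100 for the full control effect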
ARE-Fluc inh: Nrf2 qHTS screen for inhibitors: Nrf2 A549 ARE-Fluc Confirmation Assay for Hit Validation. shares compounds with Nrf2 block. A549 ARE-firefly luciferase reporter, luminescence. Potency, µM (top dose mostly 46.1 µM), without a hit: at the highest dose activity change, negative = inhibition, hits mostly inhibitors. actives 74% (n = 1,400); note: potency is the fitted concentration of half-maximal effect; % is set by controls: 0 for no effect and ±100 for the full control effect; nearly all actives have a fitted effect of over 65% in size
Numbers without * were called inactive; [ ] = dose if it differs, or a comment. A selection: hits, their analogues and other compounds. The true share with any hit is near 2.7%. Unless noted, calls come from the whole dose curve; as a rule, active = well fitted curve in the direction sought with a large enough effect; inconclusive = small, poorly fitted or top-dose-only effect, or another doubt; inactive = no such curve, though single readings can be large; an effect the other way counts as inactive or inconclusive.

For CCCNC(=O)NC[C@@H]1C=C(C)[C@H](Cc2nc3nc(OC)ccc3[nH]2)C[C@H]1C(C)C the results were ALOX12 inh 34%[176 µM].
For CC(=O)N1c2ccc(S(=O)(=O)N3CCC(C(=O)Nc4cccc(C)n4)CC3)cc2CC1C (configuration not stated) the results were ALOX12 inh -7%, ERG-DNA inh 6%, LDHA inh -2, Nrf2 block 1.5µM*, Nrf2 activator 2%, A549 tox-1 -15%, FLuc counter 3 0%, A549 tox-2 -8% and ARE-Fluc inh 5.8µM*.
`C=CCn1c(SCC(=O)c2ccc(O)c(O)c2)nnc1-c1cccc(Cl)c1` gave ALOX12 inh inconclusive, ERG-DNA inh 12%, LDHA inh 24, Nrf2 block 15%, Nrf2 activator 1% and A549 tox-1 -9%.
CNS(=O)(=O)c1cc(C(=O)NCc2coc(-c3cccs3)n2)cc(C)c1C was read as ALOX12 inh -4% and LDHA inh -3.
O=C(Nc1ccc(F)cc1)c1cc(S(=O)(=O)N2CCCCC2)cs1 was read as ALOX12 inh 0%, ERG-DNA inh 13%, LDHA inh -7, Nrf2 block 8.2µM*, Nrf2 activator 0%, A549 tox-1 -25%, FLuc counter 3 1%, A549 tox-2 -10% and ARE-Fluc inh 7.3µM*.
`O=[N+]([O-])c1ccc(C[n+]2cccc3c4ccccc4ccc32)cc1` gave ALOX12 inh -19%, ERG-DNA inh 14%, LDHA inh 4, Nrf2 block 3.7µM*, Nrf2 activator -1%, A549 tox-1 inconclusive, FLuc counter 3 2%, A549 tox-2 -1% and ARE-Fluc inh 3.7µM*.
Screening Cc1ccc(C)c(CN2C(=O)NC3(CCN(C(=O)Cc4cccc(F)c4)CC3)C2=O)c1 returned ALOX12 inh -13%.
Screening C/C(=N/Nc1ccc(S(N)(=O)=O)cc1[N+](=O)[O-])c1ccc(Br)s1 returned ALOX12 inh -7% and LDHA inh 12.
Cc1cc(C)c2oc(-c3ccc(NC(=O)c4cc(Br)ccc4Cl)cc3)nc2c1 was read as ALOX12 inh -18%, ERG-DNA inh 1%, LDHA inh -5, Nrf2 block 5.8µM*, Nrf2 activator 3%, A549 tox-1 1%, FLuc counter 3 -13%, A549 tox-2 -1% and ARE-Fluc inh 7.3µM*.
N#Cc1c(NC(=O)CSc2ncn[nH]2)sc2c1CCCCC2 was read as ALOX12 inh 25%, ERG-DNA inh 7%, LDHA inh 2, Nrf2 block 0.37µM*, Nrf2 activator -1%, A549 tox-1 -9%, FLuc counter 3 9.5µM*, A549 tox-2 0% and ARE-Fluc inh 1.6µM*.
Screening CC(C)Cn1c(C(C)C)nc([N+](=O)[O-])c1S(=O)(=O)c1ccc(F)cc1 returned ALOX12 inh -18%, ERG-DNA inh -2%, LDHA inh 6, Nrf2 block 9.2µM*, Nrf2 activator 22µM*, A549 tox-1 inconclusive, FLuc counter 3 1%, A549 tox-2 -18% and ARE-Fluc inh -22%.
`COC(=O)CSc1ncnc2c1sc1nc3c(cc12)COC(C)(C)C3` gave ALOX12 inh 376%, ERG-DNA inh -1%, LDHA inh 5, Nrf2 block 2.9µM*, Nrf2 activator 0%, A549 tox-1 1%, FLuc counter 3 inconclusive, A549 tox-2 -3% and ARE-Fluc inh 7.3µM*.
Screening CCOc1ccc(NC(=O)NC2(C(F)(F)F)Oc3ccccc3O2)cc1 returned ALOX12 inh inconclusive and LDHA inh 83.
For CSc1ncc(C(=O)N2CCN(c3cccc(Cl)c3)CC2)c(C)n1 the results were ALOX12 inh inconclusive, ERG-DNA inh 3%, LDHA inh -2, Nrf2 block -5%, Nrf2 activator 1% and A549 tox-1 3%.
Nc1cc(S(=O)(=O)N2CCOCC2)ccc1Oc1cccc(Br)c1 was read as ALOX12 inh -24%, ERG-DNA inh 0%, LDHA inh -1, Nrf2 block 8.2µM*, Nrf2 activator 3%, A549 tox-1 -18%, FLuc counter 3 0%, A549 tox-2 -1% and ARE-Fluc inh 8.2µM*.
CCn1cc(/C=C/c2cc[n+](C)cc2)c2ccccc21 was read as ALOX12 inh inconclusive, ERG-DNA inh 14%, LDHA inh 4, Nrf2 block 1.8µM*, Nrf2 activator 3%, A549 tox-1 -21%, FLuc counter 3 0%, A549 tox-2 inconclusive and ARE-Fluc inh 1.8µM*.
CC1=C(C(=O)OC2CCCCC2)C(c2cccnc2)n2nnnc2N1 (configuration not stated) was read as ALOX12 inh -12%, ERG-DNA inh -14%, LDHA inh -10, Nrf2 block 8.2µM*, Nrf2 activator -1%, A549 tox-1 -14%, FLuc counter 3 4%, A549 tox-2 -16% and ARE-Fluc inh inconclusive.
For COc1ccc(OCc2n[nH]c(=S)n2-c2ccc(C)cc2)cc1 the results were ALOX12 inh inconclusive, ERG-DNA inh 5%, LDHA inh -1, Nrf2 block -14%, Nrf2 activator -1% and A549 tox-1 -9%.
